Molecules are shown by their SMILES. Values without a mark were called inactive. For some of these results: Potency and affinity values are given separately. Activity calls are given as the source filed them. Unless noted, the rule behind the calls is not given here.

The term inhibition denotes the drop in the measured response relative to a control, in per cent.

Experiment [1] is described as follows: antimalarial activity against Dd2 strain (AID 2302;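 active = growth inhibition above 50% at the single 2 µM test dose, taken to imply half-maximal potency below 2 µM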;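 note: 0% = DMSO untreated growth and 100% = chloroquine plus artemisinin killed control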). The following applies: P. falciparum Dd2 in RBCs, LDH growth readout, 72 h; at 2 µM; hits give high values.
The nature of experiment [2]: HepG2 cytotoxicity, primary screen, cytotoxicity control for P. falciparum antimalarial project, cell-based, ATP luminescence (AID 2303;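 active = inhibition above 50%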;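 note: 0% = DMSO wells and 100% = digitonin-killed cells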). The following applies: HepG2 viability, 24-48 h, at 10 µM, hits give high values.
Experiment [3] addresses L-lactate dehydrogenase (Plasmodium falciparum (isolate CDC / Honduras)) (UniProt Q27743). Description: PfLDH activity inhibition – cell lysate, 3D7 strain, counter-screen for P. falciparum growth inhibition project (AID 2304).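 Note: 0% = vehicle and 100% = reference inhibitor.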 The conditions noted are these: P. falciparum 3D7 crude extract, LDH APAD/NBT absorbance; at 2 µM; hits give high values.
Experiment [4] can be described thus: inhibition of 3D7 malaria parasite growth – strain 3D7 (AID 2306).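 Note: 0% = DMSO wells and 100% = chloroquine plus artemisinin control wells.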 The conditions noted are these: P. falciparum 3D7 erythrocytic growth, LDH absorbance, 72 h; at 2 µM; hits give high values.
Experiment [5] has as its target Calcium-dependent protein kinase 1 (Plasmodium falciparum (isolate 3D7)) (UniProt P62344). The experiment can be described thus: PfCDPK1 kinase inhibitors, biochemical, TCAMS library (AID 1159585; cut-off not given, nearly all actives have IC50 up to about 0.98 µM;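 note: inhibitors leave more ATP so luminescence rises with inhibition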). The following applies: recombinant PfCDPK1, Kinase-Glo ATP depletion luminescence. In general terms: In Kinase-Glo more light means more ATP remaining.
Experiment [6] deals with Plasmodium falciparum protein kinase 6 (PK6, PF3D7_1337100) (UniProt Q8IDW1). The experiment can be described thus: PfPK6 kinase inhibitors, biochemical, TCAMS library (AID 1159586). The following applies: recombinant PfPK6, Kinase-Glo ATP depletion luminescence.
Plasmodium falciparum protein kinase 6 (PK6, PF3D7_1337100), sequence (Q8IDW1 1-305): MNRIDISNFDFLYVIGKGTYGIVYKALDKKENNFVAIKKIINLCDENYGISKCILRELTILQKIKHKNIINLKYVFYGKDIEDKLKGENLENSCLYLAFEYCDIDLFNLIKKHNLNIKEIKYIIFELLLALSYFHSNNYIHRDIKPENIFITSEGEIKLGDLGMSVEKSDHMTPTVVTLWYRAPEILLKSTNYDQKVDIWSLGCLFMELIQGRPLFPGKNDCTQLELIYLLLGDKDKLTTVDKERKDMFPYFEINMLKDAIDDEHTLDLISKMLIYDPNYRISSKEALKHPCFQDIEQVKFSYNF
The target of experiment [7] is Protein kinase 7 (PK7), Plasmodium falciparum 3D7 (PF3D7_0213400) (UniProt Q7YTF7). The experiment can be described thus: inhibition of Plasmodium PK7 catalytic activity – biochemical, TCAMS antimalarial set, Kinase-Glo luminescence (AID 1159587). The conditions noted are these: recombinant PfPK7, Kinase-Glo ATP depletion luminescence.
Protein kinase 7 (PK7), Plasmodium falciparum 3D7 (PF3D7_0213400), sequence (Q7YTF7 1-343): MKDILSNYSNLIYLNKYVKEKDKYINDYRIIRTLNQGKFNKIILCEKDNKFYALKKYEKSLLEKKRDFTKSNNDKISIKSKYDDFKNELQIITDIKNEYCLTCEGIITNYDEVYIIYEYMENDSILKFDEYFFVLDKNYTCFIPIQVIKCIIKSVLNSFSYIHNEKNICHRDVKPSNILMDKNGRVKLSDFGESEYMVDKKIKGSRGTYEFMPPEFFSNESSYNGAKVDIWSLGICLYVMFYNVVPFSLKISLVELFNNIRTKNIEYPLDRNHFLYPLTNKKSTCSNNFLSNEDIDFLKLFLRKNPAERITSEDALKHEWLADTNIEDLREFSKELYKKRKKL
Experiment [8] addresses Calcium-dependent protein kinase 4 (Plasmodium falciparum (isolate 3D7)) (UniProt Q8IBS5). The experiment can be described thus: PfCDPK4 kinase inhibitors, biochemical, TCAMS library (AID 1159588; cut-off not given, nearly all actives have IC50 up to about 0.91 µM). The conditions noted are these: recombinant PfCDPK4, Kinase-Glo ATP depletion luminescence.

Calcium-dependent protein kinase 4 (Plasmodium falciparum (isolate 3D7)), sequence (Q8IBS5 whole entry, looked up): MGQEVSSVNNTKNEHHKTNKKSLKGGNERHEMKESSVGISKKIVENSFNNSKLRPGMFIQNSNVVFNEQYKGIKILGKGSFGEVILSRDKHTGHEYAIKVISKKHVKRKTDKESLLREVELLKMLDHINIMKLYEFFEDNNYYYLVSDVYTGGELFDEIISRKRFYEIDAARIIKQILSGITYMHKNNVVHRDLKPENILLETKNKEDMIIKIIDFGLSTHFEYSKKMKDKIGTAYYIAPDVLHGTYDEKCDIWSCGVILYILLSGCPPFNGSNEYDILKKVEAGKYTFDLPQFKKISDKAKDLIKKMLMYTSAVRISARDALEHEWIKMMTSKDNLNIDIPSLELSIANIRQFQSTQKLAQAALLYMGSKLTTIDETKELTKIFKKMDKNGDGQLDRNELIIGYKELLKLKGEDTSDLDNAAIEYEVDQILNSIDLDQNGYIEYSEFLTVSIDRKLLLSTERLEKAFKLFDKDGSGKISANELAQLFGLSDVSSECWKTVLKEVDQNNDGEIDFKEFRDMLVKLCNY
Calcium-dependent protein kinase 1 (Plasmodium falciparum (isolate 3D7)), sequence (P62344 whole entry, looked up): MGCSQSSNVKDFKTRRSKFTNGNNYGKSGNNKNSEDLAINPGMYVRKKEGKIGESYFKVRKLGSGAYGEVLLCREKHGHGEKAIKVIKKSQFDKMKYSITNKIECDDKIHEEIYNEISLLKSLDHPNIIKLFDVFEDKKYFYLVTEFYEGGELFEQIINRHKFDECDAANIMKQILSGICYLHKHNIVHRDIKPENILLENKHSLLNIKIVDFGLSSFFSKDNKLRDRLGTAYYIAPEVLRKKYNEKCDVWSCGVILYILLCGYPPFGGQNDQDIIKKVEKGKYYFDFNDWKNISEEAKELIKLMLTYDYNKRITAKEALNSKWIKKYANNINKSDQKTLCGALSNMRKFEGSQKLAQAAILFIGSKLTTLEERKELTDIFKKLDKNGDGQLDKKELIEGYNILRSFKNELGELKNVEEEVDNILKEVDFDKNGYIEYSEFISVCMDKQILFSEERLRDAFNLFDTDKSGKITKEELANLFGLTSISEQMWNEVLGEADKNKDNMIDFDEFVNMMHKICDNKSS
L-lactate dehydrogenase (Plasmodium falciparum (isolate CDC / Honduras)), sequence (Q27743 whole entry, looked up): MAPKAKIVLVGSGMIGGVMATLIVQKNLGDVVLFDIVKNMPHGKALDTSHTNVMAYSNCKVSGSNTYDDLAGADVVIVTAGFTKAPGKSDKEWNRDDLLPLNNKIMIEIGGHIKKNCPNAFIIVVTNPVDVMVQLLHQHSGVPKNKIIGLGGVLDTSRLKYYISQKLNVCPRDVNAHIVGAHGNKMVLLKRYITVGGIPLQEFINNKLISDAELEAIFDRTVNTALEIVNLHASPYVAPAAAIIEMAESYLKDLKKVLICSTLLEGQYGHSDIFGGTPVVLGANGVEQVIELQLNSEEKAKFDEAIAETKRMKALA

As to `COC(=O)CCCCOc1cc(Cc2cnc(N)nc2N)cc(OC)c1OC`, the growth inhibition in experiment [1] is -1%; in experiment [4], 97% (active). Besides, the figures for the inhibition in experiment [2] and in experiment [3] were -10% and -3%, respectively. In addition, the result in experiment [5], in experiment [6], in experiment [7] and in experiment [8] was inactive.

As for `Cc1ccc(S(=O)(=O)N2CCN(C(=O)c3cc(-c4cccs4)[nH]n3)CC2)c(C)c1`, the growth inhibition is 81% (active) in experiment [1] and 85% (active) in experiment [4]. For the same compound, the inhibition in experiment [2] and in experiment [3] was -1% in each case. Besides, the outcome in experiment [5], in experiment [6], in experiment [7] and in experiment [8] was inactive.

With `Cc1ccc(F)cc1S(=O)(=O)NCC(C)c1ccc(NC(=O)Nc2cccc(F)c2)cc1` (stereo not given), the growth inhibition in experiment [1] is 5%; in experiment [4] it was 95% (active). The results for the inhibition in experiment [2] and in experiment [3] were 20% and 2%, respectively. Besides, the result in experiment [5], in experiment [6], in experiment [7] and in experiment [8] was inactive.

Regarding `O=C(NCCCCN1CCC(c2ccc(-c3ccco3)cc2)CC1)c1ccc(NC(=O)c2ccc(Cl)cc2)cc1`, the growth inhibition in experiment [1] was 97% (active); in experiment [4], 100% (active). Besides, the inhibition in experiment [2] was 26%; in experiment [3] it was 6%. The outcome in experiment [5], in experiment [6], in experiment [7] and in experiment [8] was inactive.

With `Cc1cccc2[nH]c(-c3ccc(-c4cccc(NC(=O)C(C)CN5CCN(C)CC5)c4)cc3)nc12` (stereo not given), the growth inhibition is 51% (active) in experiment [1] and 98% (active) in experiment [4]. Besides, the inhibition in experiment [2] is 5%; in experiment [3] it was 3%. The result in experiment [5], in experiment [6], in experiment [7] and in experiment [8] was inactive.

For the compound `Cc1cc(-c2nc3ccc(C(=N)N)cc3[nH]2)c(C)cc1-c1nc2ccc(C(=N)N)cc2[nH]1`, the growth inhibition in experiment [1] is 97% (active); in experiment [4], 96% (active). Further, the figures for the inhibition in experiment [2] and in experiment [3] were 0% and -1%, respectively. Further, the result in experiment [5], in experiment [6], in experiment [7] and in experiment [8] was inactive.

In the case of `O=C(CCNc1ccnc(NCC2CCCCC2)n1)Nc1ccccc1`, the growth inhibition in experiment [1] was 48%; in experiment [4] it was 95% (active). The results for the inhibition in experiment [2] and in experiment [3] were 55% (active) and -3%, respectively. Moreover, the outcome in experiment [5], in experiment [6], in experiment [7] and in experiment [8] was inactive.

Regarding `CCn1cc2c3c(cc(C(=O)N[C@@H](Cc4ccccc4)[C@H](O)CNC4CCOCC4)cc31)N(C)S(=O)(=O)CC2`, the growth inhibition in experiment [1] and in experiment [4] was 98% (active) each time. Besides, the results for the inhibition in experiment [2] and in experiment [3] were -10% and 0%, respectively. The result in experiment [5], in experiment [6], in experiment [7] and in experiment [8] was inactive.

As to `Cn1cc(C(=O)Nc2cccc(-c3cccc(-c4nc5ccccc5[nH]4)c3)c2)n(C)c1=O`, the growth inhibition was 60% (active) in experiment [1] and 99% (active) in experiment [4]. In addition, the inhibition in experiment [2] is 0%; in experiment [3] it was -6%. Moreover, the result in experiment [5], in experiment [6], in experiment [7] and in experiment [8] was inactive.

For `COc1ccc(-c2ccc(NC(=O)c3ccc(F)cc3)cc2)cc1CNC(C)C`, the growth inhibition in experiment [1] is 28%; in experiment [4], 97% (active). In addition, the inhibition in experiment [2] is 24%; in experiment [3], 2%. Further, the result in experiment [5], in experiment [6], in experiment [7] and in experiment [8] was inactive.

For `O=C(Nc1ccc(OC2CCN(Cc3ccc(F)cc3)C2)c(Cl)c1)c1ccoc1` (stereo not given), the growth inhibition in experiment [1] and in experiment [4] was 90% (active) throughout. The inhibition was 13% in experiment [2] and 2% in experiment [3]. For the same compound, the result in experiment [5], in experiment [6], in experiment [7] and in experiment [8] was inactive.

`FC(F)(F)c1ccc(/C=C/c2cncnc2Nc2ccc3nc(Cc4ccccc4)[nH]c3c2)cc1`: the figures for the growth inhibition in experiment [1] and in experiment [4] were 101% (active) and 100% (active), respectively. Also, the inhibition in experiment [2] was 21%; in experiment [3], 1%. Moreover, the result in experiment [5], in experiment [6], in experiment [7] and in experiment [8] was inactive.

Regarding `O=C1NC(c2ccccc2)C2(CCN(CC(O)COc3cccc4ncccc34)CC2)O1` (stereo not given), the growth inhibition in experiment [1] was 95% (active); in experiment [4], 92% (active). The inhibition was 5% in experiment [2] and -4% in experiment [3]. Besides, the outcome in experiment [5], in experiment [6], in experiment [7] and in experiment [8] was inactive.

As for `CC(Oc1ccc(Cl)cc1Cl)c1nc(-c2ccc(NC(=O)c3ccco3)cc2)no1` (stereo not given), the growth inhibition was 82% (active) in experiment [1] and 92% (active) in experiment [4]. Further, the inhibition was 7% in experiment [2] and 0% in experiment [3]. The outcome in experiment [5], in experiment [6], in experiment [7] and in experiment [8] was inactive.

Take `O=S(=O)(Nc1ccc(-c2ccc(CN3CCCC3)cc2)cc1)c1cccc2cccnc12`: the figures for the growth inhibition in experiment [1] and in experiment [4] were 10% and 91% (active), respectively. Besides, the figures for the inhibition in experiment [2] and in experiment [3] were 37% and -8%, respectively. Moreover, the outcome in experiment [5], in experiment [6], in experiment [7] and in experiment [8] was inactive.

As for `CC(C)c1cccc(C(C)C)c1NC(=O)NNC(=O)c1ccc(CCN2CCC(c3nc(COCC(F)(F)F)c(-c4ccc(F)cc4)o3)CC2)cc1`, the growth inhibition is 34% in experiment [1] and 88% (active) in experiment [4]. Besides, the inhibition in experiment [2] is 61% (active); in experiment [3], -2%. For the same compound, the result in experiment [5], in experiment [6], in experiment [7] and in experiment [8] was inactive.

With `COc1ccccc1CCNc1nccc(N[C@@H](Cc2ccccc2)C(=O)NCc2cccs2)n1`, the results for the growth inhibition in experiment [1] and in experiment [4] were 79% (active) and 90% (active), respectively. Besides, the values for the inhibition in experiment [2] and in experiment [3] were 34% and 3%, respectively. The outcome in experiment [5], in experiment [6], in experiment [7] and in experiment [8] was inactive.

For `COC(=O)c1ccc(C2OC3(C(=O)c4ccccc4C3=O)C(OC)=C2Cl)cc1C(C)=O` (stereo not given), the values for the growth inhibition in experiment [1] and in experiment [4] were 85% (active) and 99% (active), respectively. Further, the values for the inhibition in experiment [2] and in experiment [3] were -3% and -2%, respectively. Also, the outcome in experiment [5], in experiment [6], in experiment [7] and in experiment [8] was inactive.

As to `COc1ccccc1CNc1ccnc(N2CC(Oc3ccc(F)cc3)C2)n1`, the growth inhibition in experiment [1] was 95% (active); in experiment [4], 97% (active). Besides, the inhibition in experiment [2] is 2%; in experiment [3] it was -4%. For the same compound, the outcome in experiment [5], in experiment [6], in experiment [7] and in experiment [8] was inactive.

Regarding `Cc1nc(C(=O)N2CCCC[C@H]2CNC(=O)c2ccc(-c3ccc(N4CCCC4=O)cc3C)cc2)c(-c2ccc(F)cc2)s1`, the growth inhibition in experiment [1] was 94% (active); in experiment [4] it was 98% (active). Also, the inhibition in experiment [2] was 6%; in experiment [3], 8%. Also, the outcome in experiment [5], in experiment [6], in experiment [7] and in experiment [8] was inactive.
